For some assays here: Measured potencies and affinities stand elsewhere. Active and inactive are the calls of the source. Unless noted, no rule for the calls is given here.
Assays:
[1] = antimalarial activity against Dd2 strain (AID 2302;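 active = growth inhibition above 50% at the single 2 µM test dose, taken to imply half-maximal potency below 2 µM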;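 also: 0% = DMSO untreated growth and 100% = chloroquine plus artemisinin killed control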); details: P. falciparum Dd2 in RBCs, LDH growth readout, 72 h; at 2 µM; active compounds read high
[2] = human hepatoma cell viability loss – ATP luminescence, cytotoxicity control for P. falciparum antimalarial project, primary screen (AID 2303;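 active = inhibition above 50%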;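 also: 0% = DMSO wells and 100% = digitonin-killed cells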); details: HepG2 viability, 24-48 h, at 10 µM, active compounds read high
[3] = target: L-lactate dehydrogenase (Plasmodium falciparum (isolate CDC / Honduras)) (UniProt Q27743); assay: PfLDH activity inhibition – cell lysate, 3D7 strain, counter-screen for P. falciparum growth inhibition project (AID 2304);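 also: 0% = vehicle and 100% = reference inhibitor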; details: P. falciparum 3D7 crude extract, LDH APAD/NBT absorbance; at 2 µM; active compounds read high
L-lactate dehydrogenase (Plasmodium falciparum (isolate CDC / Honduras)), sequence (Q27743 whole entry, looked up): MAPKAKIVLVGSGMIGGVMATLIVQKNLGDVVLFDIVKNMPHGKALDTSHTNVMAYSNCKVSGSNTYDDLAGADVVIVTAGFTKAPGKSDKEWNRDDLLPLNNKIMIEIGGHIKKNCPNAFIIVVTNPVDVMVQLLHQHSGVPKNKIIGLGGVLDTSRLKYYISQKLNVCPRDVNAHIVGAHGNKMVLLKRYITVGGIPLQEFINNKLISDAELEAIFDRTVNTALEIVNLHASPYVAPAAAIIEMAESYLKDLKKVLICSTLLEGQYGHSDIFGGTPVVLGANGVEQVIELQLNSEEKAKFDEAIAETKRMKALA

[4] = inhibition of 3D7 malaria parasite growth – strain 3D7 (AID 2306);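 also: 0% = DMSO wells and 100% = chloroquine plus artemisinin control wells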; details: P. falciparum 3D7 erythrocytic growth, LDH absorbance, 72 h; at 2 µM; active compounds read high
[5] = target: Calcium-dependent protein kinase 1 (Plasmodium falciparum (isolate 3D7)) (UniProt P62344); assay: PfCDPK1 kinase inhibitors, biochemical, TCAMS library (AID 1159585; cut-off not given, nearly all actives have IC50 up to about 0.98 µM;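 also: inhibitors leave more ATP so luminescence rises with inhibition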); details: recombinant PfCDPK1, Kinase-Glo ATP depletion luminescence
Calcium-dependent protein kinase 1 (Plasmodium falciparum (isolate 3D7)), sequence (P62344 whole entry, looked up): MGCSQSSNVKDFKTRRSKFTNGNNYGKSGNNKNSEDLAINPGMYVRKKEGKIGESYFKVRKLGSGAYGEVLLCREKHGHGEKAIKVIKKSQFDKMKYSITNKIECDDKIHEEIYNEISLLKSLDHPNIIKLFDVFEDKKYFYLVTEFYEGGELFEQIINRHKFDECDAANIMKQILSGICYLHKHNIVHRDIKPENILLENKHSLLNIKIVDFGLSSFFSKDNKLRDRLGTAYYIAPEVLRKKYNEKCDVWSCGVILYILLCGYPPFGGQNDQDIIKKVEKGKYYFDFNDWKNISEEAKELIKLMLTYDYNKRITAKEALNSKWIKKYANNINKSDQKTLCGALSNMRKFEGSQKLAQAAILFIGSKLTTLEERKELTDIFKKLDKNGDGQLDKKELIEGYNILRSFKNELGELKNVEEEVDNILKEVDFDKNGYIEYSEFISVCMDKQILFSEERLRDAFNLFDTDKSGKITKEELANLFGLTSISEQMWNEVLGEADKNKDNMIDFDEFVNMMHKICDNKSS

[6] = target: Plasmodium falciparum protein kinase 6 (PK6, PF3D7_1337100) (UniProt Q8IDW1); assay: PfPK6 kinase inhibitors, biochemical, TCAMS library (AID 1159586); details: recombinant PfPK6, Kinase-Glo ATP depletion luminescence
Plasmodium falciparum protein kinase 6 (PK6, PF3D7_1337100), sequence (Q8IDW1 1-305): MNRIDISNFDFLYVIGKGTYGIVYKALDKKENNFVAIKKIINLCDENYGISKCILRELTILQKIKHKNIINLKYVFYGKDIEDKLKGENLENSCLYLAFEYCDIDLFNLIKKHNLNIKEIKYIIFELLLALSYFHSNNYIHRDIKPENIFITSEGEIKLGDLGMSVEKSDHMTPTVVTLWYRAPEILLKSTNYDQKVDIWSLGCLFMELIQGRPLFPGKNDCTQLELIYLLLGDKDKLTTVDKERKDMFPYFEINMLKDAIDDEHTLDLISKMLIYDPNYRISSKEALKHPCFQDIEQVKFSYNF

[7] = target: Protein kinase 7 (PK7), Plasmodium falciparum 3D7 (PF3D7_0213400) (UniProt Q7YTF7); assay: inhibition of Plasmodium PK7 catalytic activity – biochemical, TCAMS antimalarial set, Kinase-Glo luminescence (AID 1159587); details: recombinant PfPK7, Kinase-Glo ATP depletion luminescence
Protein kinase 7 (PK7), Plasmodium falciparum 3D7 (PF3D7_0213400), sequence (Q7YTF7 1-343): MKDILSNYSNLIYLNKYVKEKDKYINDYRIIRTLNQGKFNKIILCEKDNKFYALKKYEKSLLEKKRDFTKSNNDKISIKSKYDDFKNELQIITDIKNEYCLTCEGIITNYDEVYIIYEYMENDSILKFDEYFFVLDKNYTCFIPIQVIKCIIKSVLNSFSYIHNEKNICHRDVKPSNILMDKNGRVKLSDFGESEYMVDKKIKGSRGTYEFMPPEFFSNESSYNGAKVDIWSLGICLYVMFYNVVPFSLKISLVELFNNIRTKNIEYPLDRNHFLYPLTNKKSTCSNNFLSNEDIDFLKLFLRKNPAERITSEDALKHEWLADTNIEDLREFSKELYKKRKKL

[8] = target: Calcium-dependent protein kinase 4 (Plasmodium falciparum (isolate 3D7)) (UniProt Q8IBS5); assay: PfCDPK4 kinase inhibitors, biochemical, TCAMS library (AID 1159588; cut-off not given, nearly all actives have IC50 up to about 0.91 µM); details: recombinant PfCDPK4, Kinase-Glo ATP depletion luminescence
Calcium-dependent protein kinase 4 (Plasmodium falciparum (isolate 3D7)), sequence (Q8IBS5 whole entry, looked up): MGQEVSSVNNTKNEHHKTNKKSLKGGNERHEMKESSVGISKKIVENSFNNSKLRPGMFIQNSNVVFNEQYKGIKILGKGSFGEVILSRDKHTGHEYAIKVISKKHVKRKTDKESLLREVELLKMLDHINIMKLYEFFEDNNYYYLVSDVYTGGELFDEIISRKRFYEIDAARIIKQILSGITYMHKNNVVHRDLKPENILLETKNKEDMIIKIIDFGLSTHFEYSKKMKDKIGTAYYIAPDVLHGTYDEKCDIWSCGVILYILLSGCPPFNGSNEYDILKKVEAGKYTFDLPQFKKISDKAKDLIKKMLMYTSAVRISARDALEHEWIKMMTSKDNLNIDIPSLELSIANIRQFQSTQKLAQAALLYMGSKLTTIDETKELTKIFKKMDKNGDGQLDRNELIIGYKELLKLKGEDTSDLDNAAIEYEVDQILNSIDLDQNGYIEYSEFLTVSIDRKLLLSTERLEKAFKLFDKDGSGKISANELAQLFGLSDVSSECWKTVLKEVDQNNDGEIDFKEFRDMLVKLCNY

COc1ccccc1NC(=O)Nc1cccc(-c2ccc(-c3nc4ccc(C(F)(F)F)cc4[nH]3)cc2)c1
inactive: inhibition [2] 28% | inhibition [3] 5% | outcome [5] | outcome [6] | outcome [7] | outcome [8]
active: growth inhibition [1] 76% | growth inhibition [4] 100%

Cc1ccccc1CCNC(=O)c1cnc(N2CCN(c3ccncc3)CC2)c(Cl)c1
inactive: inhibition [2] 36% | inhibition [3] -2% | outcome [5] | outcome [6] | outcome [7] | outcome [8]
active: growth inhibition [1] 95% | growth inhibition [4] 100%

COCn1ccc2c3c(N)nc(N)nc3ccc21
inactive: growth inhibition [1] 1% | inhibition [3] 6% | outcome [5] | outcome [6] | outcome [7] | outcome [8]
active: inhibition [2] 63% | growth inhibition [4] 88%

COc1cccc(Nc2nc(N)c3ccccc3n2)c1
active: growth inhibition [4] 88%
inactive: growth inhibition [1] 47% | inhibition [2] 18% | inhibition [3] -2% | outcome [5] | outcome [6] | outcome [7] | outcome [8]

O=C(NCCCN1CCC(N2CCCCC2)CC1)c1ccc(N2CCOc3ccccc32)s1
inactive: growth inhibition [1] 12% | inhibition [2] 37% | inhibition [3] 4% | outcome [5] | outcome [6] | outcome [7] | outcome [8]
active: growth inhibition [4] 101%

CC(C)N1CCC(N(Cc2ccc(-c3ccc(C(F)(F)F)cc3)cc2)C(=O)CCCn2c(CCc3cccc(F)c3F)nc(=O)c3ccccc32)CC1
inactive: inhibition [2] 45% | inhibition [3] -5% | outcome [5] | outcome [6] | outcome [7] | outcome [8]
active: growth inhibition [1] 60% | growth inhibition [4] 89%

CNc1ccc(CNCc2ccc(-c3ccc(-c4nc5ccc(F)cc5[nH]4)cc3)cc2)cc1
inactive: inhibition [2] 38% | inhibition [3] -5% | outcome [5] | outcome [6] | outcome [7] | outcome [8]
active: growth inhibition [1] 95% | growth inhibition [4] 101%

Nc1nccc2ccc(-c3ccnc(NCc4cccnc4)n3)cc12
inactive: inhibition [2] 11% | inhibition [3] -3% | outcome [5] | outcome [6] | outcome [7] | outcome [8]
active: growth inhibition [1] 95% | growth inhibition [4] 101%

Cc1nc(Nc2ccc(F)cc2)nc(N2CCc3cc(O)ccc3C2C)c1C (stereo not given)
active: growth inhibition [1] 97% | growth inhibition [4] 99%
inactive: inhibition [2] -5% | inhibition [3] -6% | outcome [5] | outcome [6] | outcome [7] | outcome [8]

Cc1ccc(Nc2ccnc3cc(-c4nccs4)ccc23)cc1C(O)c1ccccc1 (stereo not given)
active: growth inhibition [1] 83% | growth inhibition [4] 85%
inactive: inhibition [2] 23% | inhibition [3] -8% | outcome [5] | outcome [6] | outcome [7] | outcome [8]

O=C(Nc1cccc(CN2CCCN(Cc3ccc(O)cc3)CC2)c1)c1cc(F)cc(F)c1
active: growth inhibition [4] 100%
inactive: growth inhibition [1] 13% | inhibition [2] 15% | inhibition [3] 0% | outcome [5] | outcome [6] | outcome [7] | outcome [8]

CN(C)c1ccc(-c2csc(C(=O)NC3CCCCN(Cc4ccc(C(C)(C)C)cc4)C3)c2)cc1 (stereo not given)
active: growth inhibition [1] 55% | growth inhibition [4] 84%
inactive: inhibition [2] 17% | inhibition [3] 4% | outcome [5] | outcome [6] | outcome [7] | outcome [8]

O=C(NCCc1ccccc1)N(Cc1cccc(-c2ccc(CNC3CCCC3)cc2)c1)C1CCN(Cc2ccccc2)CC1
active: growth inhibition [1] 84% | growth inhibition [4] 98%
inactive: inhibition [2] 36% | inhibition [3] 0% | outcome [5] | outcome [6] | outcome [7] | outcome [8]

CC(CN1CCN(C)CC1)C(=O)Nc1cccc(-c2ccc(-c3nc4ccccc4[nH]3)s2)c1 (stereo not given)
active: growth inhibition [1] 59% | growth inhibition [4] 97%
inactive: inhibition [2] 2% | inhibition [3] 2% | outcome [5] | outcome [6] | outcome [7] | outcome [8]

Cc1cc(C=C(P(=O)(OC(C)C)OC(C)C)P(=O)(OC(C)C)OC(C)C)c2ccccc2c1O
active: growth inhibition [1] 54% | growth inhibition [4] 85%
inactive: inhibition [2] 15% | inhibition [3] -6% | outcome [5] | outcome [6] | outcome [7] | outcome [8]

O=C(/C=C/c1ccc(Cl)c(Cl)c1)NCCCCCN1CCC(NC(=O)c2ccc(F)cc2)CC1
active: growth inhibition [4] 102%
inactive: growth inhibition [1] 13% | inhibition [2] 14% | inhibition [3] -1% | outcome [5] | outcome [6] | outcome [7] | outcome [8]

CC1CCCCN1CCCNc1ncc2c(-c3ccc(NC(=O)Nc4cc(C(F)(F)F)ccc4F)c(F)c3)nn(C)c2n1 (stereo not given)
active: growth inhibition [1] 97% | growth inhibition [4] 101%
inactive: inhibition [2] 27% | inhibition [3] 2% | outcome [5] | outcome [6] | outcome [7] | outcome [8]

CNCCNCc1cccc(-c2ccc(-c3nc4ccccc4[nH]3)cc2)c1
active: growth inhibition [4] 99%
inactive: growth inhibition [1] 27% | inhibition [2] 13% | inhibition [3] -6% | outcome [5] | outcome [6] | outcome [7] | outcome [8]

COc1ccc2nccc([C@@H](O)CN3CCC(NC(=O)/C=C/c4ccc(F)c5ccccc45)CC3)c2c1
inactive: inhibition [2] 37% | inhibition [3] 0% | outcome [5] | outcome [6] | outcome [7] | outcome [8]
active: growth inhibition [1] 75% | growth inhibition [4] 100%

COc1cc2nc(N[C@@H](CO)c3ccccc3)nc(NCc3ccccc3)c2cc1OC
active: growth inhibition [1] 71% | growth inhibition [4] 101%
inactive: inhibition [2] 6% | inhibition [3] 1% | outcome [5] | outcome [6] | outcome [7] | outcome [8]

COc1cc(C2CCN(CCCCNC(=O)c3ccc(NC(=O)c4ccc(Cl)c(Cl)c4)cc3)CC2)ccc1OC(C)C
inactive: inhibition [2] 45% | inhibition [3] -5% | outcome [5] | outcome [6] | outcome [7] | outcome [8]
active: growth inhibition [1] 96% | growth inhibition [4] 101%

O=C(/C=C/c1ccc(Cl)c(Cl)c1)NCCCCCN1CCC(NC(=S)Nc2ccc(F)cc2F)CC1
inactive: growth inhibition [1] 18% | inhibition [2] 20% | inhibition [3] 1% | outcome [5] | outcome [6] | outcome [7] | outcome [8]
active: growth inhibition [4] 100%

O=C(Nc1ccc(CCNCCCc2ccccc2)cc1)Nc1ccc(Cl)c(Cl)c1
active: growth inhibition [1] 99% | growth inhibition [4] 100%
inactive: inhibition [2] 33% | inhibition [3] -1% | outcome [5] | outcome [6] | outcome [7] | outcome [8]

CCCCC(CC)C(=O)C(NC(=O)[C@H](CSC(c1ccccc1)(c1ccccc1)c1ccccc1)NC(=O)OC(C)(C)C)C(=O)OC (stereo not given in full)
active: growth inhibition [4] 88%
inactive: growth inhibition [1] 31% | inhibition [2] 8% | inhibition [3] 0% | outcome [5] | outcome [6] | outcome [7] | outcome [8]

Cc1cccc2[nH]c(-c3ccc(-c4ccc(CN5CCN(CCN6CCOCC6)CC5)cc4)s3)nc12
inactive: inhibition [2] 41% | inhibition [3] 3% | outcome [5] | outcome [6] | outcome [7] | outcome [8]
active: growth inhibition [1] 99% | growth inhibition [4] 100%

O=C(Nc1ccc(Cl)cc1)N1CCN(C2CCCCC2)CC1
inactive: growth inhibition [1] -6% | inhibition [2] 17% | inhibition [3] -3% | outcome [5] | outcome [6] | outcome [7] | outcome [8]
active: growth inhibition [4] 93%

CC[C@@]1(O)C(=O)OCc2c1cc1n(c2=O)Cc2c-1nc1cc3c(cc1c2CN1CCN(C)CC1)OCCO3
inactive: inhibition [3] 1% | outcome [5] | outcome [6] | outcome [7] | outcome [8]
active: growth inhibition [1] 97% | inhibition [2] 79% | growth inhibition [4] 98%

CCOc1cc2ncnc(Nc3cc(Cl)c(Cl)c(Cl)c3)c2cc1OCC
inactive: inhibition [2] 11% | inhibition [3] -3% | outcome [5] | outcome [6] | outcome [7] | outcome [8]
active: growth inhibition [1] 98% | growth inhibition [4] 102%

COc1ccc(-c2cc3nc4c(c(NCCCn5ccnc5)n3n2)CCCC4)cc1
inactive: inhibition [2] 5% | inhibition [3] -2% | outcome [5] | outcome [6] | outcome [7] | outcome [8]
active: growth inhibition [1] 74% | growth inhibition [4] 95%

Nc1cccc(CNCc2ccc(-c3cccc(-c4nc5ccc(C(F)(F)F)cc5[nH]4)c3)cc2)c1
inactive: inhibition [3] -2% | outcome [5] | outcome [6] | outcome [7] | outcome [8]
active: growth inhibition [1] 100% | inhibition [2] 60% | growth inhibition [4] 100%

O=C(NC(c1ccccc1)c1ccccc1)C(c1cc2ccccc2o1)N1CCN(C(c2ccccc2)c2ccccc2)CC1 (stereo not given)
inactive: inhibition [2] -1% | inhibition [3] -1% | outcome [5] | outcome [6] | outcome [7] | outcome [8]
active: growth inhibition [1] 78% | growth inhibition [4] 95%

NS(=O)(=O)c1cccc(-c2ccc3ncc(N4CCOCC4)nc3c2)c1
active: growth inhibition [1] 74% | growth inhibition [4] 96%
inactive: inhibition [2] 17% | inhibition [3] -4% | outcome [5] | outcome [6] | outcome [7] | outcome [8]

COc1ccc(CNC2CCN(C)CC2)cc1-c1ccc(S(=O)(=O)NCc2ccccc2)c(F)c1
active: growth inhibition [1] 97% | inhibition [2] 53% | growth inhibition [4] 101%
inactive: inhibition [3] 4% | outcome [5] | outcome [6] | outcome [7] | outcome [8]

COc1ccc(-c2ccc(NC(=O)c3ccc(F)cc3)cc2)cc1CNC(C)C
inactive: growth inhibition [1] 28% | inhibition [2] 24% | inhibition [3] 2% | outcome [5] | outcome [6] | outcome [7] | outcome [8]
active: growth inhibition [4] 97%

Cc1cc(NC(=O)c2ccco2)ccc1OC1CCN(Cc2ccccc2)CC1
active: growth inhibition [1] 95% | growth inhibition [4] 93%
inactive: inhibition [2] 3% | inhibition [3] -9% | outcome [5] | outcome [6] | outcome [7] | outcome [8]

Oc1ccc(CNCCCCCCNCCc2ccc(Cl)cc2)cc1O
active: growth inhibition [4] 94%
inactive: growth inhibition [1] 7% | inhibition [2] 2% | inhibition [3] 2% | outcome [5] | outcome [6] | outcome [7] | outcome [8]

Cc1c(CCNC(=O)CCCN2CC(C)CC(C)C2)c2ccccc2n1C (stereo not given)
active: growth inhibition [1] 100% | growth inhibition [4] 87%
inactive: inhibition [2] 8% | inhibition [3] -9% | outcome [5] | outcome [6] | outcome [7] | outcome [8]

Cc1cc(N[C@@H](Cc2ccccc2)C(=O)NCc2cccc(F)c2)nc(Nc2ccccc2)n1
active: growth inhibition [1] 92% | growth inhibition [4] 100%
inactive: inhibition [2] 20% | inhibition [3] 5% | outcome [5] | outcome [6] | outcome [7] | outcome [8]

Cc1ccc(NC(=O)c2ccc3ncccc3c2)cc1OC1CCN(C(C)C)C1 (stereo not given)
inactive: growth inhibition [1] 37% | inhibition [2] 12% | inhibition [3] 1% | outcome [5] | outcome [6] | outcome [7] | outcome [8]
active: growth inhibition [4] 95%

CCN1CCN(c2cc(C)c3cc(NC(=O)c4cc(OC)cc(OC)c4)ccc3n2)CC1
active: growth inhibition [1] 90% | growth inhibition [4] 102%
inactive: inhibition [2] 0% | inhibition [3] 4% | outcome [5] | outcome [6] | outcome [7] | outcome [8]

— PubChem BioAssay
